From PubChem BioAssay (NCI)
About 83,000 compounds went through this panel and 20% of them were active in at least one assay; those are over-represented in the sample as a whole.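 Testing used 96-well plates and a 48-hour single-concentration exposure. Example: -40 means 40% of the starting cells died.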 Values without a mark were called inactive. Calls of active or inactive are those of the source. Rule for the calls: active = growth percent below 10; inactive = the rest.

Legend:
Assay in all cases: NCI-60 one-dose screen, 48 h (100 = growth as untreated, 0 = no growth, -100 = all killed)
Settings in all cases: 10 µM unless noted
NCI-H226 lung = system: NCI-H226 lung
NCI-H322M lung = system: NCI-H322M lung
HOP-62 NSCLC = system: HOP-62 NSCLC
NCI-H460 lung = system: NCI-H460 lung
NCI-H522 lung = system: NCI-H522 lung
A549/ATCC NSCLC = system: A549/ATCC NSCLC
786-0 renal = system: 786-0 renal
COLO 205 colon = system: COLO 205 colon
DU-145 prostate = system: DU-145 prostate
K-562 leukemia = system: K-562 leukemia
MALME-3M melanoma = system: MALME-3M melanoma
MDA-MB-231 breast = system: MDA-MB-231 breast
RXF 393 renal = system: RXF 393 renal
SF-268 CNS = system: SF-268 CNS
SF-295 CNS = system: SF-295 CNS
SF-539 CNS = system: SF-539 CNS
UACC-257 melanoma = system: UACC-257 melanoma
M14 melanoma = system: M14 melanoma
HOP-92 NSCLC = system: HOP-92 NSCLC

| SMILES | growth (NCI-H226 lung) | growth (NCI-H322M lung) | growth (HOP-62 NSCLC) | growth (NCI-H460 lung) | growth (NCI-H522 lung) | growth (A549/ATCC NSCLC) | growth (786-0 renal) | growth (COLO 205 colon) | growth (DU-145 prostate) | growth (K-562 leukemia) | growth (MALME-3M melanoma) | growth (MDA-MB-231 breast) | growth (RXF 393 renal) | growth (SF-268 CNS) | growth (SF-295 CNS) | growth (SF-539 CNS) | growth (UACC-257 melanoma) | growth (M14 melanoma) | growth (HOP-92 NSCLC) |
| --- | --- | --- | --- | --- | --- | --- | --- | --- | --- | --- | --- | --- | --- | --- | --- | --- | --- | --- | --- |
| CC1=C(C#N)C2=NNCC(c3ccccc3)=NN2C(c2ccccc2)=C1 | 111% | 105% | 85.6% | 111% | 93.7% | 99.3% | 98.2% | 113% | 111% | 110% | 93.3% | 105% | 131% | 134% | 103% | 102% | 96.6% | 103% |  |
| COc1c(F)ccc(C(=O)Nc2ccc3nc(NC(=O)C4CCCN(S(=O)(=O)c5ccc(C(F)(F)F)cc5)C4)sc3c2)c1F (centres undefined) | 81.3% | 91.9% | 94.6% | 78% | 76% | 75.3% | 62.9% | 84.2% | 88% | 64.6% | 89% | 81.3% | 9.04% (active) | 68% | 74.7% | 68.4% | 86.3% | 79.3% |  |
| COc1ccc(N2N=C(c3ccc4c(c3)OCO4)CC2c2cccc(NC(=O)CCNS(=O)(=O)c3ccc(Cl)cc3)c2)cc1 (centres undefined) | 30.8% | 51.8% | 50.2% | 22.3% | -80.7% (active) | 33.4% | 43% | 29.2% | 39.7% | 9.67% (active) | 18.7% | -5.89% (active) | 4.88% (active) | 32.8% | 10.7% | 38.2% | 49.2% | 29.5% | 32% |
| CC(=O)NNc1ccc2nnc(-c3ccccc3)n2n1 | 105% | 102% | 116% | 106% | 109% | 102% | 104% | 104% | 103% |  | 98.5% | 106% | 101% | 95% | 104% | 103% | 109% | 98.8% | 109% |
| CN(C)CCOc1ccc(C(=O)C2[C@H](c3ccc(Cl)cc3)[C@@H](c3ccccc3)NC23C(=O)Nc2ccccc23)cc1 (some centres undefined) | 72% | 82.5% | 84.2% | 9.91% (active) | 89.6% | 48.1% | 40.8% | -63.2% (active) | 66.6% | -51.5% (active) | 79.8% | 49.5% | 50.4% | 78.1% | 65.7% | 82.8% | 95.8% | 45.2% | 21.4% |
| CN(C)c1nc(NCCNS(=O)(=O)c2ccc(C3=Nc4c(N)nc(N)nc4NC(c4ccc(F)cc4)C3)cc2)nc(Nc2ccc(F)cc2)n1 (centres undefined) | 53% | 63.3% | 72.4% | 21.7% | 42.1% | 66.3% | 30.2% | 37.9% | 54.2% | 3.61% (active) | 47.1% | 20.8% | 16.5% | 31.9% | 57.3% | -25.3% (active) | 59.3% | 28% |  |
| CCOC(=O)C(N=Nc1ccc(S(=O)(=O)N=C(N)N)cc1)C(C)=O (centres undefined) | 95.1% | 107% | 119% | 109% | 95.2% | 107% | 96.7% | 106% | 111% | 94.1% | 129% | 107% | 105% | 101% | 125% | 104% | 126% | 124% | 99.9% |
| CC(C)c1ccc2c(N)c(C(=O)Nc3ccc(C(F)(F)F)cn3)sc2n1 | 22.9% | 86.3% | 57.7% | 61.6% | 63.2% | 66.9% | 64.3% | 93.1% | 63.8% | 33.1% | 63% |  | 74.5% | 91.8% | 34.3% | 88% | 60% | 50.5% | 65.1% |
| Cc1cc(C)cc(NC(=O)Cn2cc(COn3nnc4ccccc43)nn2)c1 | 101% | 99.3% | 115% | 114% | 95.6% | 107% | 101% | 117% | 111% | 102% | 108% | 106% | 122% | 116% | 110% | 99.6% | 101% | 106% | 117% |
| Cc1cccc(Nc2nc3ccccc3nc2/C=C/c2ccc(F)cc2)c1 | 95.2% | 95.5% | 99.7% | 95.4% | 79.4% | 91.2% | 97.3% | 106% | 101% | 86.5% | 109% | 97.1% | 98% | 91% | 107% | 102% | 94.5% | 93.3% | 84.5% |
| C#C[C@]1(O)CC[C@H]2[C@@H]3CC=C4c5sc(-c6ccc(O)c(O)c6)nc5CC[C@]4(C)[C@H]3CC[C@@]21C | -65.4% (active) | -79.6% (active) | -83.1% (active) | -77.6% (active) | -77.1% (active) | -78.6% (active) | -88.3% (active) | -80.2% (active) | -49.4% (active) | -51.3% (active) | -84% (active) | -77.8% (active) | -90.2% (active) | -76.7% (active) | -94.2% (active) | -93.2% (active) | -81.7% (active) | -87.7% (active) | -53.8% (active) |
